Assay results as given in the supplement of paper PMC6411743.
± gives the standard deviation of the averaged measurements. About 6,500 targets were measured; listed, in parts, are those with the largest changes and a random draw of the rest.

Compound: Nc1ncnc2c1ncn2[C@@H]1O[C@H](COP(=O)(O)OP(=O)(O)OP(=O)(O)O)[C@@H](O)[C@H]1O [adenosine triphosphate]
Assay: NP40-soluble protein abundance relative to vehicle (solubility fold change) (ratio); higher = more soluble protein in presence of ATP
Method in brief: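 Data come from three independent experiments in which Dounce-homogenised Jurkat crude lysate was treated at eight concentrations from 0.1 to 10 mM. Treatment ran 10 min at room temperature and then 3 min at 37 °C, after which 0.8% NP40 and benzonase were added for 60 min at 4 °C before ultracentrifugation. The supernatant underwent TMT labelling and LC-MS/MS, and vsn-normalised intensities were expressed as fold change against the detergent-processed vehicle in each replicate.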

Target: ATG4C (UniProt Q96DT6)
UniProt Q96DT6, sequence (Q96DT6 whole entry): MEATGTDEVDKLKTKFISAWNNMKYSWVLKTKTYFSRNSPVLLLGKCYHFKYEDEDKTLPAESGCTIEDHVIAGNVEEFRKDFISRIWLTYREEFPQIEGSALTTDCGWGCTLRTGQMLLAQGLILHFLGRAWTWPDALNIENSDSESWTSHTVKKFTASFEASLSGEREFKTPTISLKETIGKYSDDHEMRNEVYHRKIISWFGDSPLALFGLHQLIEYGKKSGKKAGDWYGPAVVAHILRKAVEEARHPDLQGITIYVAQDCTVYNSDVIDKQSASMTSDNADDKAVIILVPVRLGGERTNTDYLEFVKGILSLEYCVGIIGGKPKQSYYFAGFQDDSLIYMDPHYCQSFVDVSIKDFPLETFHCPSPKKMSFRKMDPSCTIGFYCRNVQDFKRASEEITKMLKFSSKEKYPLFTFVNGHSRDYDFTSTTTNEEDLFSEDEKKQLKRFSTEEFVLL
- NP40-soluble protein abundance (concentration: 1mM): 1.036 ± 0.003
- NP40-soluble protein abundance (concentration: 2mM): 1.05 ± 0.081
- NP40-soluble protein abundance (concentration: 4mM): 1.04 ± 0.041
- NP40-soluble protein abundance (concentration: 6mM): 0.992 ± 0.12
- NP40-soluble protein abundance (concentration: 8mM): 1.05 ± 0.087
- NP40-soluble protein abundance (concentration: 10mM): 1 ± 0.092

Target: UniProt Q96EZ8|Q96EZ8-2|Q96EZ8-3
Sequence (Q96EZ8 whole entry): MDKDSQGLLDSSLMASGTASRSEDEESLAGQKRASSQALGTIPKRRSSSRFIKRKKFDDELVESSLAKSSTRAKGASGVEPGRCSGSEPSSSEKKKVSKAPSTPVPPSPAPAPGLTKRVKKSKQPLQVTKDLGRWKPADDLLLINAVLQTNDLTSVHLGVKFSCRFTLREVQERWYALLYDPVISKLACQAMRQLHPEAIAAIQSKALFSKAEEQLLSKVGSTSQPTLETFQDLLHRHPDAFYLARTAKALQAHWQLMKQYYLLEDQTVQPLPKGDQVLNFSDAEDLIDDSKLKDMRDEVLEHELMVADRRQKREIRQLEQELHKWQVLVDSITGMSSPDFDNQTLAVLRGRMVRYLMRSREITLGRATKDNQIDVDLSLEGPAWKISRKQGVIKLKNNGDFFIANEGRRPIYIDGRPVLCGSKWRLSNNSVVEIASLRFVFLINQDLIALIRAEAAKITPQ
- NP40-soluble protein abundance (concentration: 1mM): 1.08 ± 0.04
- NP40-soluble protein abundance (concentration: 2mM): 1.06 ± 0.053
- NP40-soluble protein abundance (concentration: 4mM): 1.08 ± 0.013
- NP40-soluble protein abundance (concentration: 6mM): 1.09 ± 0.093
- NP40-soluble protein abundance (concentration: 8mM): 1.14 ± 0.038
- NP40-soluble protein abundance (concentration: 10mM): 1.18 ± 0.044

Target: PIEZO1 (UniProt Q92508)
UniProt Q92508, sequence (Q92508 whole entry): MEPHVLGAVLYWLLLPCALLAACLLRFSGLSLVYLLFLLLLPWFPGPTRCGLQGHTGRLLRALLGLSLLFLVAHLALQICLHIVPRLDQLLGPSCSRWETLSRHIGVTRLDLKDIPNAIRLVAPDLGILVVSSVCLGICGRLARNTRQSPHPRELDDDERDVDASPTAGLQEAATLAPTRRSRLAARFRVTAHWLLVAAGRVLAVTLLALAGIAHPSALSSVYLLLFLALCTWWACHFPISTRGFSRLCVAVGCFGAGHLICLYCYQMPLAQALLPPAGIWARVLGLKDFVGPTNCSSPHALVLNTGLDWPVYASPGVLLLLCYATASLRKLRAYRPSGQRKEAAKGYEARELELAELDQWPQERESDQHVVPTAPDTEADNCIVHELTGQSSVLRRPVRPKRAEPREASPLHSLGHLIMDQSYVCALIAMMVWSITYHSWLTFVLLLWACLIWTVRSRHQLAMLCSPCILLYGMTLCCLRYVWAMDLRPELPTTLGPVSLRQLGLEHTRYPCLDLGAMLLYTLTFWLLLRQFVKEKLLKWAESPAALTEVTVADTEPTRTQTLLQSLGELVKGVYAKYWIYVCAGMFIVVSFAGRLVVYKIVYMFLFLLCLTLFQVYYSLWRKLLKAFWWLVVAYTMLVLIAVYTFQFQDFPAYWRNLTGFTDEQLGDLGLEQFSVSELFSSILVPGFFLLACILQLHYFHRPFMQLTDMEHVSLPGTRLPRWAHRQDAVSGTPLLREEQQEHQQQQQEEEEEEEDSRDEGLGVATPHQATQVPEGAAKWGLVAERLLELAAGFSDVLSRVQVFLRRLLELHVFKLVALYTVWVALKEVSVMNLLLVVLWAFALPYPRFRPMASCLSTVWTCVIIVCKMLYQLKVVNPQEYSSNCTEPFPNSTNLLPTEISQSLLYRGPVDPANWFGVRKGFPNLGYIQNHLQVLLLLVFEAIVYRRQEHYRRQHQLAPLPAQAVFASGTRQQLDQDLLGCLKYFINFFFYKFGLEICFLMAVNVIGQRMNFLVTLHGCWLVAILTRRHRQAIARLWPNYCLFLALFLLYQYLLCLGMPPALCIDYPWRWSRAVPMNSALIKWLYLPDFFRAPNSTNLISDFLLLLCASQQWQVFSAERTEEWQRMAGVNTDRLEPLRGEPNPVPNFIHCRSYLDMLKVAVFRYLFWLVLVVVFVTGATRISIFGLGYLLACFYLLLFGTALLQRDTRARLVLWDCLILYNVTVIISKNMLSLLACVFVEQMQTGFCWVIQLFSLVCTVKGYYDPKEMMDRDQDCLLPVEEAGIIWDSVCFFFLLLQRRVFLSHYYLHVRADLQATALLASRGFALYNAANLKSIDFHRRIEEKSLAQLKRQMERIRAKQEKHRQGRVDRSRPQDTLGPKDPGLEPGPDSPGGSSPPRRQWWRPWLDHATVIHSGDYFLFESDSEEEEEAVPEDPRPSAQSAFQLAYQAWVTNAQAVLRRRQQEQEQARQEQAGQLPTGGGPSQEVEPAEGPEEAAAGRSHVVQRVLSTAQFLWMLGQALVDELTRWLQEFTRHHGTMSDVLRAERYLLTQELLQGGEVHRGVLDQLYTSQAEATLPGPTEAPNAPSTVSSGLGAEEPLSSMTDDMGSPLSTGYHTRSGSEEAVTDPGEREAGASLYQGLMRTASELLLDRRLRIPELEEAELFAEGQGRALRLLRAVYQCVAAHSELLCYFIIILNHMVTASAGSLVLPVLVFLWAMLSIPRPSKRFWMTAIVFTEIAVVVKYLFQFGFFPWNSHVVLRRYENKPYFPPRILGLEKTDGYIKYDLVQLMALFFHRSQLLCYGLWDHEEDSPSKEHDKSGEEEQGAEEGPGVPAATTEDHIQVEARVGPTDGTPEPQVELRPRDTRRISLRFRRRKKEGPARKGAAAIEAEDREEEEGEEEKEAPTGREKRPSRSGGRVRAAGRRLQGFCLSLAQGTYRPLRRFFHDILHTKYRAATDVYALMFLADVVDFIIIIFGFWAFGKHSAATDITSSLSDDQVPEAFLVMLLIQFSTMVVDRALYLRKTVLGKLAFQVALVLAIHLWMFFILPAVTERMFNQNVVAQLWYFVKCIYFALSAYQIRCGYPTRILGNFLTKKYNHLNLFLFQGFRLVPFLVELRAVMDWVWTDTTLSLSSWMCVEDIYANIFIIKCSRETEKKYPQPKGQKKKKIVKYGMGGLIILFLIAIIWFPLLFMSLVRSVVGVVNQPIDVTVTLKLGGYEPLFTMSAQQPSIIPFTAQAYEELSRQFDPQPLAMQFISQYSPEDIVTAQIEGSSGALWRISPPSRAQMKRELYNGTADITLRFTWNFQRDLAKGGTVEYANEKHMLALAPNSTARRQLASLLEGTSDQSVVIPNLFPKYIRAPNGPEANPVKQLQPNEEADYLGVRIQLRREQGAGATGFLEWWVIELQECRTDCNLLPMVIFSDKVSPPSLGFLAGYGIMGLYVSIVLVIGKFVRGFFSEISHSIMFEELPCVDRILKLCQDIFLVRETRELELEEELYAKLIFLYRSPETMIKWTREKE
- NP40-soluble protein abundance (concentration: 1mM): 1.1 ± 0.12
- NP40-soluble protein abundance (concentration: 2mM): 1.09 ± 0.13
- NP40-soluble protein abundance (concentration: 4mM): 1.14 ± 0.24
- NP40-soluble protein abundance (concentration: 6mM): 1.14 ± 0.12
- NP40-soluble protein abundance (concentration: 8mM): 1.09 ± 0.12
- NP40-soluble protein abundance (concentration: 10mM): 1.09 ± 0.012

Target: GTF2H4 (UniProt Q92759)
UniProt Q92759, sequence (Q92759 whole entry): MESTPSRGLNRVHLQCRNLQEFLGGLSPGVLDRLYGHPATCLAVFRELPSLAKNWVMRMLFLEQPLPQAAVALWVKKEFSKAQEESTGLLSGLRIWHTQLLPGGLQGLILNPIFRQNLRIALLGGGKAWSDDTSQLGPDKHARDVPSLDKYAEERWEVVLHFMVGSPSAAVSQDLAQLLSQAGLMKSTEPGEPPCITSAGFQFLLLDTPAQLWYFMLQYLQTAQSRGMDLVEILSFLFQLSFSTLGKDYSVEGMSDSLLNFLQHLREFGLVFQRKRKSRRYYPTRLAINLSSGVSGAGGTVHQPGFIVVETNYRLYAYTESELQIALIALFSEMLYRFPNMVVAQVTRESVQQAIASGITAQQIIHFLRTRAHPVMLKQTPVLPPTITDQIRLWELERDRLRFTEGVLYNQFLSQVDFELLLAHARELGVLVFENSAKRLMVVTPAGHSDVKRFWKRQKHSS
- NP40-soluble protein abundance (concentration: 1mM): 1.08 ± 0.072
- NP40-soluble protein abundance (concentration: 2mM): 1.04 ± 0.035
- NP40-soluble protein abundance (concentration: 4mM): 1.09 ± 0.059
- NP40-soluble protein abundance (concentration: 6mM): 0.975 ± 0.13
- NP40-soluble protein abundance (concentration: 8mM): 1.16 ± 0.069
- NP40-soluble protein abundance (concentration: 10mM): 1.12 ± 0.036
